Assay results from PubChem BioAssay (NCI).
This is part of a sample that, as a whole, favours compounds with a hit. Of some 79,000 tested, about 15% had one in any assay. Activity calls are given as the source filed them. Rule as the data show it: active = growth inhibition above about 70%; inactive = the rest.

What was measured:
[1] = NCI Yeast Anticancer Drug Screen. Data for the rad50 strain (AID 155);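 also: 0% = growth of vehicle-only cultures of the same strain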; details: S. cerevisiae rad50 strain growth inhibition; at 50.0 µM; hits give high values
Method in brief: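 A DNA repair-deficient yeast mutant serves as the test organism; compound-induced growth inhibition is calculated against vehicle-treated cells.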

[2] = NCI Yeast Anticancer Drug Screen. Data for the mec2-1 strain (AID 157); details: S. cerevisiae mec2-1 strain, at 50.0 µM, hits give high values
Method in brief: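 Growth inhibition is read against vehicle-treated controls after compound exposure of the mec2-1 yeast strain, which is defective in DNA damage repair or cell cycle control.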

[3] = NCI Yeast Anticancer Drug Screen. Data for the sgs1 mgt1 strain (AID 161);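 also: 0% = growth of cultures given vehicle only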; details: S. cerevisiae sgs1 mgt1 strain, at 50.0 µM, hits give high values
Method in brief: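 Growth of a repair-deficient yeast mutant was monitored after compound treatment and expressed as inhibition relative to vehicle-treated cultures.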

[4] = NCI Yeast Anticancer Drug Screen. Data for the cln2 rad14 strain (AID 165);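 also: 0% = growth equal to vehicle treated cultures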; details: S. cerevisiae cln2 rad14 strain, at 50.0 µM, hits give high values
Method in brief: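 Growth inhibition, relative to vehicle-treated controls, is the read-out. The test organism is a yeast strain with defined genetic alterations, cln2 rad14.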

[5] = NCI Yeast Anticancer Drug Screen. Data for the bub3 strain (AID 167); details: S. cerevisiae bub3 mutant strain, at 50.0 µM, hits give high values
Method in brief: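 Inhibition values come from growth of compound-treated mutant yeast normalised to vehicle-treated controls.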

[6] = NCI Yeast Anticancer Drug Screen. Data for the mlh1 rad18 strain (AID 175); details: S. cerevisiae mlh1 rad18 strain growth inhibition; at 50.0 µM; hits give high values
Method in brief: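 Cells of a genetically altered yeast strain, deficient in DNA damage repair, were treated with compound. Their growth was then compared with that of vehicle-treated cultures to give inhibition.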

Measured: growth inhibition

CCOC(=O)C1CSC(N)=N1 (stereo unspecified)
inactive: [1] 4.45% | [2] -38.9% | [3] -11.8% | [4] -29.4% | [5] 5.65% | [6] -7.8%

CC1CCC2CC(=O)C(Br)CC2(C)C1C (stereo unspecified)
inactive: [1] 23.6% | [2] -8.95% | [3] 9.75% | [4] -5.35% | [5] -3.95% | [6] 7.45%

CN(C)c1ccc(C=C2C(=O)CC(C)(C)CC2=O)cc1
inactive: [1] 12.5% | [2] 10.2% | [3] 23.1% | [4] 16.1% | [5] 5.85% | [6] -8.4%

CCOC(=O)/C=C(\Nc1ccc(C(c2ccccc2)(c2ccccc2)c2ccccc2)cc1)C(=O)OCC
inactive: [1] 38.2% | [2] 9.9% | [3] 32% | [4] 20.2% | [5] -7.3% | [6] 27.1%

COc1ccc(S(=O)(=O)N/N=C/c2cccc([N+](=O)[O-])c2O)cc1
inactive: [1] 9.3% | [2] -3.7% | [3] 19.7% | [4] 2% | [5] 12% | [6] 32.6%

CCc1ccc(NC(=O)C(c2ccccc2)c2ccccc2)cc1
inactive: [1] 8.6% | [2] 13.3% | [3] 2.35% | [4] 11.8% | [5] 20.6% | [6] -9.1%

CCOCCOC(=O)C(C)OC(=O)/C(=C/C(=O)O)CCOCC (stereo unspecified)
inactive: [1] -1% | [2] -18.4% | [3] -9.75% | [4] -0.2% | [5] -1.6% | [6] 8.85%

CN=C(NC#N)NCCSCc1nc[nH]c1C
inactive: [1] 20.3% | [2] 16.8% | [3] -17.5% | [4] -5.2% | [5] -16.6% | [6] -29.2%

N#C/C(=C/c1cccc(Oc2ccccc2)c1)c1ccccc1
inactive: [1] 11.7% | [2] -28.2% | [3] -0.55% | [4] -1.5% | [5] -23.1% | [6] -14.4%

O=C(NC(=O)C(Cl)Cl)OC1c2cc(Cl)ccc2-c2c(Cl)cc(Cl)cc21 (stereo unspecified)
active: [1] 99.1% | [2] 99.5% | [3] 99.3% | [4] 98.8% | [5] 97.8% | [6] 99.2%

c1ccc(CCc2ccncc2)cc1
inactive: [1] -3.05% | [2] -22.6% | [3] -8.35% | [4] -26.5% | [5] 3.6% | [6] -13.3%

CSc1nc2c(N)ncnc2n1C
inactive: [1] 11.4% | [2] 1.4% | [3] 9.55% | [4] 27.7% | [5] 8.15% | [6] 36.8%

C=CC(C)(O)/C=C/C=C(\C)C(CC1OC1(C)C)OC(=O)/C(C)=C\C (stereo unspecified)
inactive: [1] -10.8% | [2] -16.9% | [3] 3.55% | [4] 10.3% | [5] -19.6% | [6] -64.1%

Nc1ccc(Cl)cc1C(=O)Oc1ccccn1
inactive: [1] 6.9% | [2] -0.65% | [3] -6.25% | [4] -0.4% | [5] -5.5% | [6] -0.7%

NC(=O)c1nnc2cc(F)ccc2c1N
inactive: [1] 4.8% | [2] -3.45% | [3] 1.35% | [4] 0.4% | [5] 1.6% | [6] -1.6%

CC(C)(C#N)OC(=O)Nc1cccc(Cl)c1
inactive: [1] 5.55% | [2] -5.6% | [3] 3.75% | [4] -35.1% | [5] -30.6% | [6] -26.8%

CC(C)CSC(C)C
inactive: [1] -3.6% | [2] -43.4% | [3] -27.6% | [4] -5.25% | [5] -6.9% | [6] -11.1%

NC(CSS(=O)(=O)c1ccccc1)C(=O)O (stereo unspecified)
inactive: [1] 4% | [2] -37.5% | [3] -0.75% | [4] 0.5% | [5] -10.6% | [6] 0.3%

CSc1ncnc2nn(C3OC(CO)C(O)C3O)cc12 (stereo unspecified)
inactive: [1] 8.1% | [2] 5.85% | [3] 6.25% | [4] 8.4% | [5] -9.6% | [6] -5.4%

Cn1c(=O)cc(NC2OC(CO)C(O)C(O)C2O)[nH]c1=O (stereo unspecified)
inactive: [1] 2.1% | [2] -3.3% | [3] 24.8% | [4] -5.3% | [5] 0.75% | [6] 11.5%

C/C(=N\N(C)C)c1sc(-n2nc(-c3ccccc3)cc2-c2ccccc2)nc1C
inactive: [1] 10.7% | [2] -10.2% | [3] 17.6% | [4] -8% | [5] 11% | [6] 8.75%

CCOC(=O)CNC(=O)CNC(=O)CNS(=O)(=O)c1ccc(C)cc1
inactive: [1] -22.1% | [2] 15.2% | [3] 3.1% | [4] -28.5% | [5] 10.9% | [6] -45.8%

COC1CC(NC(=O)C(F)(F)F)C(O)C(CNC(=O)C(F)(F)F)O1 (stereo unspecified)
inactive: [1] -32.5% | [2] 17.2% | [3] -3.55% | [4] -14% | [5] 16.1% | [6] 19.4%

O=[n+]1c(-c2ccccc2)c(-c2ccccc2)n([O-])c2cc3ccccc3cc21
inactive: [1] 28.7% | [2] 3.65% | [3] 12.2% | [4] -24.6% | [5] 6.05% | [6] 26.4%

CC(C)Oc1cc2c(cc1O)CC[C@@H]1[C@@H]2CC[C@]2(C)[C@@H](O)CC[C@@H]12
inactive: [1] 45.9% | [2] 8.2% | [3] 63.7% | [4] 33% | [5] 56.9% | [6] 44.1%

C[N+]1(C)C2CCC1CC(OC(=O)C(O)c1ccccc1)C2 (stereo unspecified)
inactive: [1] -6.8% | [2] -54.4% | [3] -5.1% | [4] -4.85% | [5] -13.8% | [6] -4.8%

Clc1ccccc1C(CI)c1ccccc1Cl
inactive: [1] 25.6% | [2] 9.75% | [3] 15.2% | [4] 13.4% | [5] -1.2% | [6] 10.1%

COc1ccc(C(=O)/C=c2/c(CC(=O)c3ccc(OC)cc3)nc3nnc(N)n23)cc1
inactive: [1] 15.5% | [2] -4.05% | [3] -6.25% | [4] 21.9% | [5] 1.45% | [6] 8.6%

CC1(C)C2C=CC1(C)C1(CC2)OCCO1 (stereo unspecified)
inactive: [1] 10.5% | [2] 17.5% | [3] -20.5% | [4] 20.8% | [5] -55.8% | [6] -115%

CC(C)(S(=O)(=O)Oc1ccccc1)S(=O)(=O)Oc1ccccc1
inactive: [1] 1.6% | [2] 9.95% | [3] -15.4% | [4] -16.9% | [5] 49.8% | [6] 16.6%

Nc1ccc2c(c1)Cc1c-2cc(Cl)c(N)c1Cl
inactive: [1] 8.85% | [2] -0.65% | [3] -18.8% | [4] 6.5% | [5] 13.8% | [6] 6.2%

CC1=CC(=O)[C@@H](O)[C@]2(C)[C@H]3[C@@]4(O)OC[C@]35[C@H]([C@@H](CO)[C@H]4O)[C@@H](OC3OC(CO)C(O)C(O)C3O)C(=O)O[C@@H]5C[C@@H]12 (stereo partly specified)
inactive: [1] -9.55% | [2] -14.5% | [3] -19.2% | [4] 2.65% | [5] -25.1% | [6] -25.9%

C/C(=N\N=C(N)N)C(CN(CC(C)C)CC(C)C)C(=O)Nc1ccc(C)cc1C (stereo unspecified)
inactive: [1] 7.6% | [2] 6.55% | [3] 10.3% | [4] 38.3% | [5] -3.85% | [6] 13.8%

Oc1cc(CN2CCOCC2)c(O)c(CN2CCOCC2)c1
inactive: [1] 14.7% | [2] 8.95% | [3] 21.1% | [4] 20% | [5] 7.7% | [6] 24.6%

OC(CNC1CCCCC1)(c1ccccc1)c1ccccc1
inactive: [1] -11.2% | [2] -8.35% | [3] 13.9% | [4] 10.8% | [5] 30.2% | [6] -20.6%

NNC(=O)c1ccc(-c2ccc[nH]2)[nH]1
inactive: [1] 10.7% | [2] 0.7% | [3] -20.9% | [4] -75.5% | [5] -14.4% | [6] 5%

O=C(C[n+]1cccc(Cl)c1)c1cccc([N+](=O)[O-])c1
inactive: [1] -25.7% | [2] -7.2% | [3] -9.25% | [4] -3.8% | [5] 4.55% | [6] -5%

CCCCCCCCCCOc1ccc(C2=C(c3ccccc3)C(=O)C(c3ccccc3)=C2c2ccccc2)cc1
inactive: [1] 25.3% | [2] 10.4% | [3] 17.4% | [4] 14.9% | [5] -5.3% | [6] 3.6%

OCC12CCCC(OC1)O2 (stereo unspecified)
inactive: [1] -8.6% | [2] -14.7% | [3] -25.9% | [4] 0.2% | [5] 13.8% | [6] -4.65%

CC(=O)CCC(CC(=O)O)C(C)C (stereo unspecified)
inactive: [1] 12% | [2] 0.05% | [3] 14.9% | [4] -9% | [5] 4.8% | [6] 24.1%

COC(=O)/C(C#N)=C\n1c(=S)[nH]c2ccccc21
inactive: [1] -14.2% | [2] 2.55% | [3] -16.4% | [4] 17.4% | [5] -4.9% | [6] -8.35%
